High-throughput results from PubChem BioAssay.
Rows were chosen to be rich in hits. Some 1.5% of all compounds tested hit in one or more screens of this group.
VHR inh abs – DUSP3 (human) phosphatase inhibition; P51452; recombinant VHR phosphatase, pNPP absorbance; inhibition, % at 13.3 µM; hit rate 0.52% among 290,000; AID 1654; in the data active = inhibition above about 50%
Target sequence (P51452 whole entry, looked up): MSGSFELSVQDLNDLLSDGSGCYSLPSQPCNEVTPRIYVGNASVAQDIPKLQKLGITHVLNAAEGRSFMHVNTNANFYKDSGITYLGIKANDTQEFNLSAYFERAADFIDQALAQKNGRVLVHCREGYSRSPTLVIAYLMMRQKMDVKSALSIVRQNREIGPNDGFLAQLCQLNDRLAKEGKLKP
PrPC surface inh – inhibitors of human cell surface prion protein PrPC | P04156 | inhibition, % at 13.8 µM | TR-FRET read-out | hit rate 0.43% among 370,000; in the data active = inhibition above about 24%; also: 0% = median of the test wells and 100% = reference compound wells
Mtb hypoxia inh – Mtb hypoxia fluorescent reporter inhibition; fluorescence inhibition, % (concentration not given with the values); M. tuberculosis hypoxia-regulated fluorescent reporter, fluorescence; AID 1159583; hit rate 0.1% among 300,000; in the data active = fluorescence inhibition mostly above about 23%, no sharp cut-off; inactive = mostly below about 17%
PrP UTR inh – inhibition of PrP 5' UTR reporter expression | cell-based PrP 5' UTR mRNA reporter, plate reader | hit rate 0.35% among 340,000 | AID 488862 | inhibition, % (no concentration beside the values); in the data active = inhibition above about 52%; also: 0 = median of the neutral control wells
MazF activator – activators of E. coli MazEF toxin-antitoxin RNase; P0AE70; FAM/BHQ RNA-DNA oligo cleavage fluorescence, 5 h; activation, % at 20 µM; hit rate 0.32% among 350,000; in the data active = activation above about 50%
Target sequence (P0AE70 whole entry, looked up): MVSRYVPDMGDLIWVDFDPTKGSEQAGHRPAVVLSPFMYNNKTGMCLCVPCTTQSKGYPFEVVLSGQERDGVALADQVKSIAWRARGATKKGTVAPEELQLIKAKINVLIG
3CLpro inhibitor – SARS-CoV 3CLpro protease inhibition. P0C6X7. AID 1706. recombinant SARS-CoV 3CLpro, quenched FRET peptide cleavage. inhibition, % at 6 µM. hit rate 0.14% among 290,000; in the data active = inhibition above about 12%
Active calls of the source: *; nt = no result given; + = active, no number.

SMILES	VHR inh abs	PrPC surface inh	Mtb hypoxia inh	PrP UTR inh	MazF activator	3CLpro inhibitor
O=C(Nc1ncc([N+](=O)[O-])s1)c1ccc2c(c1)OCO2	-2	-15	nt	69*	-6	1
Cc1ccc(C(=O)CSc2nc(C(C)C)nc3ccccc23)cc1	15	8	7	-15	3	0
CC(Cc1ccccc1)=NNS(=O)(=O)c1ccc([N+](=O)[O-])cc1	nt	-1	3	-10	88*	nt
CC(=O)c1c(C)[nH]c(C(=O)COC(=O)CCSc2ccccc2)c1C	-2	2	-3	-11	-2	-2
CCc1cccc(CC)c1NC(=O)COC(=O)/C(C#N)=C/c1ccc(OC)cc1	3	14	-18	-37	124*	-4
COc1ccc(C2C(C(=O)c3ccc(C)o3)=C(O)C(=O)N2Cc2cccnc2)cc1 (stereo unspecified)	-41	0	-8	-25	-30	-1
CN1CCN(N=C2C(=O)Nc3ccc([N+](=O)[O-])cc32)CC1	nt	nt	0	nt	nt	nt
CCOCCCNC(=S)N(CCO)Cc1cc2cc3c(cc2[nH]c1=O)OCCO3	50*	1	1	-20	9	-10
O=C(c1ccc(OC2CCN(CCc3ccccc3)CC2)cc1)N1CCCCC1CCCO (stereo unspecified)	50*	-5	7	-16	1	-2
COc1ccc2cc3cc(C(=O)NCCCN4CCOCC4)oc3nc2c1	21	-26	nt	-15	4	1
Cn1cccc1C=NNC(=O)c1cc2ccccc2cc1O	nt	nt	9	nt	nt	nt
O=C1c2ccc([N+](=O)[O-])cc2C(=O)N1Cc1cccnc1	52*	-21	3	-22	9	2
CCn1c(=O)n(CC)c2cc(N3CCCC3)c(NC(=O)c3ccccc3OC)cc21	52*	12	6	-28	8	-1
Cc1ccc(C(=O)NCCCNc2ccc(C(F)(F)F)cc2[N+](=O)[O-])cc1	12	-6	7	-24	4	6
CN1C=CC(=C2C(=O)c3ccccc3C2=O)C=C1	19	nt	nt	nt	nt	-4
Cc1ccccc1C=NNc1ccc(Cl)nn1	nt	nt	25	nt	nt	nt
C[C@@]12C(=O)N(Cc3ccc(F)cc3)CC(=O)N1C1c3cc(Cl)ccc3OCC1C2c1ccccc1 (stereo partly specified)	nt	nt	-4	nt	nt	nt
CCOC(=O)Nc1ccc2nc3n(c(=O)c2c1)CCCCC3	12	7	11	-35	-3	3
COc1ccc(N=Cc2c(O)n(-c3cccc(C)n3)c(=O)c3ccccc23)c(OC)c1	12	0	-4	-5	278*	-2
COCCCn1c(=O)/c(=C/c2ccccc2OC(F)F)s/c1=C(\C#N)C(=O)NCCOC	nt	-4	6	-7	72*	nt
O=C(O)c1ccc(N=NC(=NNc2ccc(C(=O)O)cc2)c2ccccc2)cc1	nt	nt	22	nt	nt	nt
COCC(=O)N1CCC(n2nccc2NC(=O)CCOc2ccccc2)CC1	56*	-2	8	-25	3	-6
COC(=O)c1sccc1NC(=O)C1CCCCC1C(=O)O (stereo unspecified)	5	37*	15	-43	5	-2
O=[N+]([O-])c1ccccc1C=NN1CCN(c2ccccn2)CC1	nt	nt	2	nt	nt	nt
COc1ccc(C(O)=C(C#N)c2nc3ccccc3n2C)cc1OC	nt	nt	-2	nt	nt	nt
SMILES	VHR inh abs	PrPC surface inh	Mtb hypoxia inh	PrP UTR inh	MazF activator	3CLpro inhibitor
CN(C(=O)c1ccccc1Cl)c1ccccc1C(=O)NCc1ccccc1	53*	3	6	-48	7	-6
CC(=NNC(=O)c1cccc(NN=C(C)c2ccccc2)c1)c1ccccc1	nt	nt	10	nt	nt	nt
Cc1nnc(N2C(=O)C(O)=C(C(=O)c3ccco3)C2c2ccc(F)cc2)s1 (stereo unspecified)	19	2	nt	-16	2	-4
CCOc1ccc(CCNC(=O)c2cc([N+](=O)[O-])ccc2N2CCOCC2)cc1OCC	50*	-8	7	-1	3	-6
CC(CC(=O)Nc1cc(C)ccn1)=NNC(=O)c1cccc(C)c1	nt	nt	6	nt	nt	nt
Cc1ccc(S(=O)(=O)N2CCN(CC(=O)NC(=O)NCc3ccccc3)CC2)cc1C	10	-15	nt	-13	95*	3
COc1ccc(-c2csc(N(Cc3ccco3)C(=O)c3cccs3)n2)cc1	-7	6	11	-44	64*	4
O=C(CCSc1ccccc1)N1CCN(c2ccccc2)CC1	33	4	6	-50	-17	1
Cc1ccc(NC(=O)c2ccccc2O)cc1	54*	-6	16	-72	-6	-4
CC(C)(C)NC(=S)N1CCC(C(=O)c2ccc(F)cc2)CC1	76	-9	6	-10	6	2
COc1cc2c3nnc(-c4ccc(F)cc4)c-3cn(Cc3ccccc3)c2cc1OC	-2	18	nt	-16	+	-8
COC(C(=O)N/N=C(\C)c1ccc(C)cc1)c1ccccc1 (stereo unspecified)	52*	-5	nt	-50	-1	0
N#Cc1ccc(N2C(=O)[C@@H]3C(C(=O)c4ccc5ccccc5n4)=NN[C@@H]3C2=O)cc1	18	-3	nt	-27	120*	2
CCc1nnc(NC(=O)CSc2nc3cc4c(cc3cc2C)OCCO4)s1	45	-5	3	-16	55*	0
CCOC(=O)CSc1nnc2n(Cc3ccccc3)c(=O)c3c4c(sc3n12)CCC4	52*	-5	nt	-5	2	5
CC(NC(=O)c1nc[nH]c1C(=O)NC(C)C(=O)OCc1ccccc1)C(=O)OCc1ccccc1 (stereo unspecified)	nt	nt	4	nt	nt	nt
CC(C)N1CCN(Cc2cc3c(cc2Cl)OCO3)CC1CCO (stereo unspecified)	-8	0	-9	-16	83*	1
CCOC(=O)c1c(S(=O)(=O)Nc2ccc(C)cn2)c(C)n(C)c1C	51*	3	-7	-11	1	-5
CN(C)CCCNS(=O)(=O)c1ccc(-n2nnc3ccccc32)c([N+](=O)[O-])c1	58*	-46	-5	-15	2	3
CS(=O)(=O)N1CCCCC1c1cc(C(=O)Nc2ccc3c(c2)OCO3)no1 (stereo unspecified)	nt	-3	nt	nt	nt	nt
CCc1ccc(C2=NN(S(C)(=O)=O)C(c3cccs3)C2)cc1 (stereo unspecified)	12	4	4	-45	283*	5
O=C(Nc1ccccc1)c1cccc(C(F)(F)F)c1	-8	5	23	-12	3	0
